High-throughput results from PubChem BioAssay.
MPTP inh: mitochondrial permeability transition pore inhibitors, primary screen, biochemical, isolated mouse mitochondria, absorbance | Ca2+ swelling absorbance, 30 min | inhibition, % at 10 µM | AID 602449, 2012 | 360,000 compounds, 1.4% hits;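 active means inhibition of 50% or more, scaled per plate between neutral and stimulator controls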;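 further: 0% = DMSO wells given calcium and 100% = 1 mM EGTA wells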
SKKanGAS inh: S. pyogenes SKKanGAS growth inhibitors in kanamycin, primary screen, streptokinase expression inhibitor project, SKKanGAS strain, BacTiter-Glo luminescence. 6 h. inhibition, % at 7.5 µM. 300,000 compounds, 1.3% hits;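 active means mean replicate score, as percent of positive control median, at least 50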;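 further: strain carries kanamycin resistance gene driven by streptokinase promoter and grows in 40 µg/ml kanamycin; loss of luminescence reflects streptokinase promoter inhibition or plain growth inhibition; 0% = median of DMSO wells and 100% = positive control at its reference dose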
Beta apoptosis: inhibitors of cytokine-induced beta cell apoptosis, primary screen, luminescence; INS-1E cytokine-induced death, ATP luminescence, 48 h; percent of positive-control rescue, neutral wells zero; protection from apoptosis, % (test concentration not listed); 300,000 compounds, 0.8% hits;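 active means Every replicate reaches about 75%, or at least half do and their mean reaches it too, limit read from the data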;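 further: 0% = cytokine-treated negative control wells and 100% = positive control rescue; higher means more ATP so stronger rescue from cytokine killing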
Mdm2-MdmX inh: inhibitors of human Mdm2-MdmX association, primary screen, cell-based, luminescence, split luciferase, SaOS-2, uHTS; AID 485346, 2010; SaOS-2 split-luciferase Mdm2/MdmX complementation; Protein Mdm4 (Homo sapiens) + E3 ubiquitin-protein ligase Mdm2 (Homo sapiens), …; inhibition, % at 8 µM; 330,000 compounds, 3% hits;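 active means inhibition of at least 50% at 8 µM in the primary screen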
Target sequence (O15151 whole entry, looked up): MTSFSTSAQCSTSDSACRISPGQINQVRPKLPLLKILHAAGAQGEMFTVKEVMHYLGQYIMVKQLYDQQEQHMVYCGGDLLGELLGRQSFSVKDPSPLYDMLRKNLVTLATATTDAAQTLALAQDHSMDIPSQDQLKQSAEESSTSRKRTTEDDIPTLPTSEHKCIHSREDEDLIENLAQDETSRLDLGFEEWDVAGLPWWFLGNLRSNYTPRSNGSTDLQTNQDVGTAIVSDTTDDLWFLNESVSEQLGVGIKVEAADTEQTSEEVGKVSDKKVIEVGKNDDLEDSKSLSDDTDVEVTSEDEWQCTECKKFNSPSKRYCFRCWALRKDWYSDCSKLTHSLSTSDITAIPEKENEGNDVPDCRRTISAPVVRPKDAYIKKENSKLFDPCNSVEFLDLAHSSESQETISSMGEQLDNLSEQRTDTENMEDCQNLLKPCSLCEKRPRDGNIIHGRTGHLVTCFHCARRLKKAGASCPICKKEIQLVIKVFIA
Target sequence (Q00987 whole entry, looked up): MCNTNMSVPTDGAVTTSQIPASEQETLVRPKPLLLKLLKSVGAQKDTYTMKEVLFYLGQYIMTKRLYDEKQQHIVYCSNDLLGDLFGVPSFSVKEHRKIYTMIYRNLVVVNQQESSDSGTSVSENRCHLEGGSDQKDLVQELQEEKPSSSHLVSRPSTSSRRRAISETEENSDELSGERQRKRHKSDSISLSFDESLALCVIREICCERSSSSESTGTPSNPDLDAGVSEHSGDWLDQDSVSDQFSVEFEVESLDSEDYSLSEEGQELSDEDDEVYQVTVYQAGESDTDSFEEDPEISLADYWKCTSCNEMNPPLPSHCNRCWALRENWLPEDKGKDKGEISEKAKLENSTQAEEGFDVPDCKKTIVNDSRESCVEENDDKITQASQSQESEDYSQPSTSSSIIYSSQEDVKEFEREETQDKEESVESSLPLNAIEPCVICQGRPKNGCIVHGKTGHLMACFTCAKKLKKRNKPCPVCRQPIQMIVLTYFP
GRIN3A LBD mod: binders of NR3A ligand-binding domain, primary screen, biophysical, differential scanning fluorimetry, uHTS | AID 1259313, 2017 | 340,000 compounds, 2.5% hits | NR3A LBD differential scanning fluorimetry, Tm shift; 0% = protein alone, 100% = glycine-bound protein | Tm shift relative to glycine control, % at 25 µM;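 active means melting temperature shift of at least 10% of the positive control shift, at one fixed dose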
CSC inhib: cancer stem cell viability inhibitors, primary screen, luminescence | cancer stem cell-like cells viability | inhibition, % at 7.5 µM | 300,000 compounds, 1.1% hits | AID 2717, 2010; in the data active means inhibition above about 75%; tested in HMLE shEcad cells
An asterisk follows results filed as active. Most compounds without a hit are left out; they make up all but 6.9% or so of the library.

CC(=O)c1ccc(OCC(=O)Nc2ccccc2N2CCCC2)cc1 was read as MPTP inh 0, SKKanGAS inh -9, Mdm2-MdmX inh 5, GRIN3A LBD mod 2 and CSC inhib -4.
`CCOc1ccc(C2(C)CC(=O)N(C)C2=O)cc1` (stereo not drawn) gave MPTP inh 1, SKKanGAS inh 11, Mdm2-MdmX inh 6, GRIN3A LBD mod -1 and CSC inhib -14.
For C=CCNCCCCOc1cccc(Br)c1 the results were MPTP inh -1, SKKanGAS inh -4, Beta apoptosis -13, Mdm2-MdmX inh 6 and GRIN3A LBD mod 28*.
For COC(=O)/C=C1/SC(=NC(=O)c2ccccc2)NC1=O the results were MPTP inh -1, SKKanGAS inh 7, Beta apoptosis -7, Mdm2-MdmX inh -4, GRIN3A LBD mod -8 and CSC inhib 7.
`CCCCN(C)S(=O)(=O)c1ccc(C(=O)Nc2nnc(-c3cccs3)o2)cc1` gave SKKanGAS inh 101*, Beta apoptosis 11, Mdm2-MdmX inh 45 and CSC inhib 111*.
`CCN1CSC(=S)N(Cc2ccccc2)C1` gave MPTP inh 0, SKKanGAS inh -1, Beta apoptosis -8, Mdm2-MdmX inh 40, GRIN3A LBD mod 0 and CSC inhib 18.
`CCOC(=O)c1cccc(C2=CC(=O)C[C@H](c3ccc(Cl)cc3)C2)c1` gave MPTP inh 0, Beta apoptosis 2, Mdm2-MdmX inh 18, GRIN3A LBD mod 0 and CSC inhib 77*.
Screening COc1cc(OC)cc(-c2cc3ccc(OC)cc3cn2)c1 returned MPTP inh 0, Beta apoptosis 36, Mdm2-MdmX inh -147, GRIN3A LBD mod 9 and CSC inhib 94*.
Screening CC(=O)c1ccc(NC(=O)CSc2nnc(NC(=O)c3ccco3)s2)cc1 returned MPTP inh 0, Beta apoptosis 5, Mdm2-MdmX inh 26, GRIN3A LBD mod 19* and CSC inhib -13.
COc1ccc(N2CCN(S(=O)(=O)c3ccc(-c4cnc(C5CC5)o4)cc3)CC2)cc1 was read as MPTP inh -1, SKKanGAS inh -3, Beta apoptosis 10, Mdm2-MdmX inh 40, GRIN3A LBD mod 0 and CSC inhib -12.
Screening O=C(Nc1ccncc1)C1CCN(S(=O)(=O)c2c(Cl)cccc2Cl)CC1 returned MPTP inh -3, SKKanGAS inh -2, Beta apoptosis 6, Mdm2-MdmX inh 1 and GRIN3A LBD mod 1.
`O=C(COc1cc(Cl)c(Cl)cc1Cl)NC(=O)Nc1ccc2c(c1)OCCO2` gave MPTP inh 1, SKKanGAS inh -5, Beta apoptosis 0, Mdm2-MdmX inh 14, GRIN3A LBD mod 19* and CSC inhib -20.
For CCC(Sc1ccccn1)C(=O)Nc1cccc([N+](=O)[O-])c1 (stereo not drawn) the results were MPTP inh -3, SKKanGAS inh 3, Beta apoptosis 1, Mdm2-MdmX inh 7, GRIN3A LBD mod 17* and CSC inhib 0.
`CN1C(c2ccccc2)=NO[C@]1(C)c1ccccc1` gave MPTP inh 2, SKKanGAS inh 1, Beta apoptosis -1, Mdm2-MdmX inh 2, GRIN3A LBD mod 0 and CSC inhib -2.
For Cc1ccc(C)c(S(=O)(=O)Nc2nc3ccc(S(N)(=O)=O)cc3s2)c1 the results were MPTP inh -1, SKKanGAS inh 4, Beta apoptosis -2, Mdm2-MdmX inh 22, GRIN3A LBD mod -6 and CSC inhib 1.
For CC(C)CC(OC(=O)c1ccc(Cl)nc1)C(=O)NC1CCCC1 (stereo not drawn) the results were MPTP inh 0, SKKanGAS inh -1, Beta apoptosis -8, Mdm2-MdmX inh 9, GRIN3A LBD mod -2 and CSC inhib -5.
Screening CCn1nc(C(=O)N[C@@H](CCSC)c2nc3ccccc3[nH]2)c2ccccc2c1=O returned MPTP inh 0, SKKanGAS inh 0, Beta apoptosis 11, Mdm2-MdmX inh 23, GRIN3A LBD mod 1 and CSC inhib -14.
CCc1nc(N2CCN(Cc3ccc4c(c3)OCO4)CC2)c2oc3ccccc3c2n1 was read as MPTP inh 2, SKKanGAS inh 26, Beta apoptosis -5, Mdm2-MdmX inh 30, GRIN3A LBD mod 3 and CSC inhib 81*.
For O=C(O)c1[nH]c2ccc(Cl)cc2c1CC(=O)N1CCN(C(=O)c2ccco2)CC1 the results were MPTP inh -2, SKKanGAS inh 0, Beta apoptosis 4, Mdm2-MdmX inh 0, GRIN3A LBD mod -2 and CSC inhib 5.
For COc1nc(NC2OC(CO)C(O)C(O)C2O)c(N)c(=O)[nH]1 (stereo not drawn) the results were MPTP inh -2 and GRIN3A LBD mod 4.
For Cc1ccc(C(=O)Nc2ccc(C(=O)N/N=C/c3cccnc3)cc2)cc1 the results were MPTP inh 0, SKKanGAS inh 4, Beta apoptosis 5, Mdm2-MdmX inh -2, GRIN3A LBD mod 11* and CSC inhib 29.
Screening O=C(/C=C/c1ccc(Br)cc1)NC(=S)NNC(=O)c1ccco1 returned MPTP inh 20, SKKanGAS inh 106*, Beta apoptosis 2, Mdm2-MdmX inh 17, GRIN3A LBD mod -3 and CSC inhib 19.
`C/C(=N\N=C(/N)SC1CC(=O)N(c2ccc(Cl)c(Cl)c2)C1=O)c1cccs1` (stereo not drawn) gave MPTP inh 3, SKKanGAS inh 98*, Beta apoptosis 0, Mdm2-MdmX inh 17, GRIN3A LBD mod 34* and CSC inhib 79*.
For O=S1(=O)CCOC(CO)CN1Cc1ccc(Cl)c(Cl)c1 (stereo not drawn) the results were MPTP inh -3, Mdm2-MdmX inh 7 and GRIN3A LBD mod 2.
O=C(Nc1ccc2c(c1)C(=O)OC2)c1ccccc1Cl was read as MPTP inh 0, SKKanGAS inh -1, Beta apoptosis 1, Mdm2-MdmX inh -7, GRIN3A LBD mod 0 and CSC inhib 10.
O=C(CSc1nc2ccccc2o1)Nc1ccc(Cl)cc1 was read as MPTP inh 42, SKKanGAS inh 25, Beta apoptosis -16, Mdm2-MdmX inh -10, GRIN3A LBD mod 19* and CSC inhib 2.
